Screening results from PubChem.
A selection: hits, their analogues and other compounds. The true share with any hit is near 7.2%.
NIH3T3 tox – NIH 3T3 cell cytotoxicity; NIH 3T3 viability, CellTiter-Glo ATP luminescence, 48-72 h; Potency, µM (series often up to 96.7 µM), for the others: at the top dose activity change, negative = cytotoxicity, actives largely listed as inhibitors; 94,000 tested, 4.3% active; AID 1345082; note: % is set by controls: 0 for no effect and ±100 for the full control effect; nearly all actives have a fitted effect of over 55% in size
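Luminescent ATP readout (CellTiter-Glo, 10 min RT) after 48 or 72 hr compound exposure of NIH 3T3 cells seeded at 400 cells/well in 1536-well format; quantitative HTS.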
hNpr1 antagonist – antagonists of human natriuretic peptide receptor Npr1; Potency, µM (top dose mostly 46.3 µM), inactives show at the highest dose activity change, negative = inhibition, hits mostly inhibitors; HEK293 hNpr1 GloSensor cGMP, ANP-stimulated luminescence; P16066; 76,000 tested, 1.6% active; calls by dose curve; note: % is set by controls: 0 for no effect and ±100 for the full control effect; nearly all actives have a fitted effect of over 60% in size
Target sequence (P16066 whole entry, looked up): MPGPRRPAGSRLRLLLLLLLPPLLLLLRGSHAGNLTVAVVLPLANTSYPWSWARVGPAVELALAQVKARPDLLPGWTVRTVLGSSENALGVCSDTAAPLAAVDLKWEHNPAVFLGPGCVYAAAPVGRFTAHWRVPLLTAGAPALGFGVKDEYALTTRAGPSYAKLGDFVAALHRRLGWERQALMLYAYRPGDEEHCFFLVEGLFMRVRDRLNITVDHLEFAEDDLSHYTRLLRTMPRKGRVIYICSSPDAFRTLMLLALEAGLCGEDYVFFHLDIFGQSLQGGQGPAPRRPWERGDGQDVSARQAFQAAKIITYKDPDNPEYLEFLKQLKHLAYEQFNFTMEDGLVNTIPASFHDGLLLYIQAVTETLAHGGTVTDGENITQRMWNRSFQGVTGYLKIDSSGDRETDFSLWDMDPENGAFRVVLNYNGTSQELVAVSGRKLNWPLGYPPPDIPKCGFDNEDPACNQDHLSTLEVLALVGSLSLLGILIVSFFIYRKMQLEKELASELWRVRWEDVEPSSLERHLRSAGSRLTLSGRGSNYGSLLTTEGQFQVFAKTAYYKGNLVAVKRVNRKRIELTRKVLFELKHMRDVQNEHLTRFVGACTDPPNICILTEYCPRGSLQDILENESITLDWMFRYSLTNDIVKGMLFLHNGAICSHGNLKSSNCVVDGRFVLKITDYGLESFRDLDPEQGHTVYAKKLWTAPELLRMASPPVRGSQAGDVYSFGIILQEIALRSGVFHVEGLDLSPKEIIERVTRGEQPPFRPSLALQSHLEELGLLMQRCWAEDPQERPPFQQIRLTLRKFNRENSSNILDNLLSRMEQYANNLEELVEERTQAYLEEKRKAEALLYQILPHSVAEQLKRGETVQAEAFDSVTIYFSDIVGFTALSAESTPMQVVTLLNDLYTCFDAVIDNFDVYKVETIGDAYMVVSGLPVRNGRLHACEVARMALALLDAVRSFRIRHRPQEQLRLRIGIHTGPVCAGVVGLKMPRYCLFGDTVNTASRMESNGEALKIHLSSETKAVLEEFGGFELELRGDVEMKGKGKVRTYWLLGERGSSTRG
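Compound pre-incubated 30 min at room temperature on GloSensor-loaded HEK293 cells stably carrying hNpr1 and the pGS-40F cGMP biosensor. Stimulation uses hNppA at 0.1 nM final; luminescence is taken at baseline and 20 min post-agonist.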
HEK cytotox – cytotoxic compounds in HEK 293 cells; AID 1345083; Potency, µM (titrated, usually from 115 µM), for inactives: at the top dose activity change, negative = cytotoxicity, most hits filed as inhibitors; HEK 293 viability, ATP luminescence (CellTiter-Glo), 48-72 h; 94,000 tested, 6.6% active; note: % is set by controls: 0 for no effect and ±100 for the full control effect; nearly all actives have a fitted effect of over 60% in size
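qHTS cytotoxicity; HEK 293, 250 cells/well; compound pinned; 48 or 72 hr, 37 degree Celsius, 5% CO2, 95% humidity; CellTiter-Glo, 10 min RT; luminescence (ATP).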
FLuc inh – blocks purified firefly luciferase enzyme activity; Potency, µM (titrated, usually from 115 µM), usual class: inhibitors; 76,000 tested, 2.5% active; P08659; purified P. pyralis luciferase, luminescence, biochemical; note: % is set by controls: 0 for no effect and ±100 for the full control effect; nearly all actives have a fitted effect of over 65% in size
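Luminescence read by CCD imaging after purified firefly luciferase (10nM final) was added to substrate buffer holding 10uM D-luciferin and 10uM ATP, pH 7.5, pre-dosed with compound.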
HEK293 viab – counter-screen for SNCA expression inhibitors: cell viability. Potency, µM (top dose mostly 57.1 µM), inactives show at the highest dose activity change, negative = cytotoxicity, hits mostly cytotoxic. HEK-293-SNCA-luc viability, GF-AFC fluorescence, 24 h. 150,000 tested, 0.12% active;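 note: 0% = DMSO-treated cells and -100% = medium-only wells without cells; nearly all actives have a fitted effect of over 30% in size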
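HEK-293-SNCA-luc cells (1500/well) plated 24 h, then exposed 24 h to a dilution series; GF-AFC added 30 min at 37C, fluorescence 405/540 nm; normalised to medium-only and DMSO wells, Hill fit.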
SNCA expr inhib – reduces expression of the alpha-synuclein gene; HEK-293 SNCA-luciferase knock-in, luminescence, 24 h; Potency, µM (titrated, usually from 57.2 µM), for the others: top-dose activity change, negative = inhibition, actives largely listed as inhibitors; 140,000 tested, 0.17% active; AID 1671194;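 note: plate controls were DMSO cells for no effect and cell-free wells for full effect; nearly all actives have a fitted effect of over 45% in size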
NPR1 antag cnf – confirmation of human Npr1 natriuretic peptide receptor antagonists. shares compounds with hNpr1 antagonist. HEK293 hNpr1 cGMP GloSensor luminescence, ANP-stimulated. Potency, µM (series often up to 57.6 µM), without a hit: at the top dose activity change, negative = inhibition, usual class: inhibitors. 1,400 tested, 76% active; calls by dose curve; note: nearly all actives have a fitted effect of over 70% in size
Npr2 selectivity – selectivity test of Npr1 antagonists against human Npr2; shares compounds with hNpr1 antagonist; HEK293 hNpr2 GloSensor cGMP luminescence, CNP-stimulated; Potency, µM (doses to about 57.6 µM), inactives show at the top dose activity change, negative = inhibition, most hits filed as inhibitors; 1,400 tested, 67% active; AID 1347046; calls by dose curve; note: nearly all actives have a fitted effect of over 70% in size
FLuc counter – inhibits firefly luciferase, false Npr1 antagonist flag | shares compounds with hNpr1 antagonist | purified FLuc enzyme, luminescence, Km substrate | Potency, µM (doses to about 57.6 µM), for inactives: at the highest dose activity change, negative = inhibition, usual class: inhibitors | 1,400 tested, 0.7% active | AID 1347047; note: 0% is about no effect
GloSensor ctrl – counter-screen for Npr1 antagonists: GloSensor control cell line; 1,400 tested, 69% active; HEK293 GloSensor cGMP, SNP-stimulated, luminescence; AID 1347051; Potency, µM (series often up to 57.6 µM), inactives show top-dose activity change, negative = inhibition, actives largely listed as inhibitors; shares compounds with hNpr1 antagonist; calls by dose curve; note: % is set by controls: 0 for no effect and ±100 for the full control effect; nearly all actives have a fitted effect of over 70% in size
Starred values were filed as active, the others as inactive; i = inactive; ? = inconclusive; . = not tested or not shown; [ ] = dose if it differs, or a comment. Unless noted, calls come from the whole dose curve; as a rule, active = well fitted curve in the direction sought with a large enough effect; inconclusive = small, poorly fitted or top-dose-only effect, or another doubt; inactive = no such curve, though single readings can be large; an effect the other way counts as inactive or inconclusive. Potency is the fitted concentration of half-maximal effect.

SMILES	NIH3T3 tox	hNpr1 antagonist	HEK cytotox	FLuc inh	HEK293 viab	SNCA expr inhib	NPR1 antag cnf	Npr2 selectivity	FLuc counter	GloSensor ctrl
COc1ccc(OC)c(NC(=O)Cn2c(N3CCc4ccccc4C3)nc(C)cc2=O)c1	28µM*	?	32µM*	i	?	?	?	?	1%	?
COc1cccc(CC(=O)N[C@H](Cc2ccccc2)C(=O)N2CCOCCNC(=O)CC2)c1	-3%	2%	-3%	i	-2%	42%	.	.	.	.
COCc1nc(-c2ccc(OC3CCN(C(=O)c4sc(C)nc4C)C3)cc2)no1 (configuration not stated)	-20%	-15%	?	i	-3%	-9%	.	.	.	.
CCCN1C(=O)CC[C@H]2CN(c3cc(OC)nc(N)n3)CC[C@H]21	-19%	3%	-3%	i	13%	0%	.	.	.	.
COc1ccc(CC(=O)N2CCCN(c3cc(-c4ccc(OC)cc4)[nH]n3)CC2)cc1	?	?	?	i	-19%	3%	?	?	0%	-19%
Cc1cc(Cl)ccc1-c1ccc(CNC2CN(C(=O)OC(C)(C)C)C2)cc1	?	.	?	.	0%	-9%	22µM*	22µM*	-1%	19µM*
O=C1CO[C@H]2CCN(Cc3ccc4[nH]ccc4c3)CC[C@@H]2N1Cc1ccc(O)cc1	-21%[138 µM]	-4%[70.6 µM]	?	i	-19%[87.6 µM]	1%[87.6 µM]	.	.	.	.
O=C(NC1CCOCC1)c1ccc2c(c1)OCCN(c1cccc(OC(F)(F)F)c1)C2	?	?	32µM*	i	-18%[87.6 µM]	?	40µM*	?	4%[86.2 µM]	44µM*
O=C(c1nnc(CNCc2cnccn2)n1-c1ccccc1)N1CCC[C@@H]1C(c1ccccc1)c1ccccc1	?	-15%	?	i	-12%	3%	.	.	.	.
Cc1nc2c(c(-c3ccc(O)cc3)n1)CN(Cc1cccc3ccccc13)CC2	?	-16%	?	i	14%	17%	-21%	-13%[86.2 µM]	-1%[86.2 µM]	i
COc1cccc(C(=O)NCC2CCCN(Cc3ccccn3)C2)c1OC (configuration not stated)	-17%	-3%	-10%	i	10%	?	.	.	.	.
COc1ccc(C(=O)N2CCC3(CC2)N=C(c2cccc(Br)c2)NO3)c(OC)c1	?	11µM*	?	i	-26%	?	24µM*	24µM*	6%	22µM*
O=C(NCc1ccccc1)C1CN(C2CCCC2)C(=O)N1 (configuration not stated)	5%[138 µM]	.	-2%[172 µM]	.	2%[12.5 µM]	-8%[87.6 µM]	.	.	.	.
Cc1cc(C(=O)N2[C@@H]3CC[C@H]2CC(NC(=O)c2ccc(F)cc2)C3)nn1C (some centres not stated)	-11%	0%	-1%	i	4%	16%	.	.	.	.
CCC(Cn1cnc(-c2ccccc2)c1-c1ccc(C#N)cc1)N1CCN(C)CC1 (configuration not stated)	?	11µM*	79µM*	i	-20%	-12%	24µM*	17µM*	3%	-6%
O=C([C@@H]1C[C@H](F)CN1S(=O)(=O)Cc1ccccc1)N1CCc2ccccc2C1	-18%	-20%	?	i	?	4%	.	.	.	.
CCCN(Cc1nccn1C)C(=O)c1cn(Cc2ccc(F)cc2)nn1	-1%	0%	-8%	i	2%	4%	.	.	.	.
COc1ccc(CN2C(=O)[C@@H]3C[C@@H](CN3C3CCCC3)Oc3ccccc32)cc1	?	?	?	i	-13%[87.6 µM]	0%[87.6 µM]	-23%[86.2 µM]	?	-5%[86.2 µM]	-5%[86.2 µM]
c1ccc(Oc2cc3c(cn2)NCCN(Cc2cnc[nH]2)C3)cc1	-25%[138 µM]	-27%[70.6 µM]	?	i	7%[87.6 µM]	-6%[87.6 µM]	.	.	.	.
COc1ccc(N2CCN(c3nc(C(=O)NCc4ccc(C)cc4)cs3)CC2)cc1	-22%	4.5µM*	28µM*	i	-17%	?	7.7µM*	11µM*	1%	8.6µM*
COCc1cc(NCCSCc2ccccc2C)ncn1	?	11µM*	?	i	3%	14%	22µM*	19µM*	2%	15µM*
COc1ccc(NC(=O)Cn2c(N(C)Cc3ccccc3)nc(C)cc2=O)cc1Cl	?	11µM*	?	i	-19%	?	11µM*	11µM*	-2%	9.7µM*
COc1ccc(NC(=O)NC[C@H]2Cn3cc(-c4ccc(C)cc4)nc3CO2)cc1	?	-8%[70.6 µM]	?	i	-10%[87.6 µM]	38%[87.6 µM]	.	.	.	.
O=C(c1n[nH]c2c1CCCC2)N1CCCC2(C1)Nc1cccnc1NC2=NC1CCCC1 (configuration not stated)	?	4%	-27%	i	-14%	-19%	.	.	.	.
CC1(C)CC=C(C#Cc2ccccc2)c2cc(/C=C/c3ccc(C(=O)O)cc3)ccc21	.	.	.	.	3%	.	.	.	.	.
Cc1ccc(C(=O)N2CCC3(CC2)CCN(Cc2cccs2)c2ccccc2O3)cc1	?	2%	?	i	?	-27%	.	.	.	.
Cc1ccc(CNC(=O)N2CCC(c3noc(-c4ccccc4)n3)C2)cc1 (configuration not stated)	?	18µM*	40µM*	i	-5%	?	?	24µM*	0%	24µM*
